# Bioassay records: PubChem BioAssay, several laboratories
# Most compounds without a hit are left out; they make up all but 4% or so of the library.
# Rv3671c inh: Rv3671c (M. tuberculosis) protease inhibition | P9WHR9 | inhibition, % at 5.96 µM | 320,000 compounds, 0.048% hits; in the data active = inhibition above about 38%;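 also: extracellular domain of Rv3671c used as enzyme; 0% = enzyme with DMSO and 100% = no enzyme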
# UGM FP inh: blocks M. tuberculosis UGM enzyme | purified UGM, fluorescence polarization probe displacement | inhibition, % at 10 µM | 320,000 compounds, 0.06% hits; in the data active = inhibition above about 10%, passing the limit was not always enough
# Target sequence (P9WIQ1 whole entry, looked up): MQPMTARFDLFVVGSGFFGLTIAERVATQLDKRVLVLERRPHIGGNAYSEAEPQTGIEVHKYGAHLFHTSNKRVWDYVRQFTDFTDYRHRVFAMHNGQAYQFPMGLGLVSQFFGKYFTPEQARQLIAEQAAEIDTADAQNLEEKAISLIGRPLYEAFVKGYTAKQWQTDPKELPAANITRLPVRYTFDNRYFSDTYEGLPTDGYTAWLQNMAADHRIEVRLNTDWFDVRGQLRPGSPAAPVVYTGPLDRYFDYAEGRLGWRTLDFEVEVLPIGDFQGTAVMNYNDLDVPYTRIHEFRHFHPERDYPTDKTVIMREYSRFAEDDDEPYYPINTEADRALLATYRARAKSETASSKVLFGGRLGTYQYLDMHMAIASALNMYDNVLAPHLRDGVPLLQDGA
# GDH-TPI counter-1: counter-screen for M. tuberculosis FBA inhibitors: GDH-TPI coupled enzymes; GDH-TPI coupled enzyme counterscreen, NADH absorbance; inhibition, % at 4.8 µM; 360,000 compounds, 1.2% hits; AID 588335; in the data active = inhibition above about 30%;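 also: 0% = DMSO wells and 100% = wells lacking the enzyme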
# RecA splice inh: Mtb RecA intein splicing inhibition; 290,000 compounds, 0.75% hits; inhibition, % (no concentration beside the values); cell-free RecA intein splicing, fluorescence; P9WHJ3; in the data active = inhibition above about 30%;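 also: 0% = vehicle wells and 100% = reference inhibitor control wells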
# Mtb bLac sens: beta-lactam sensitization of Mtb H37Rv. M. tuberculosis H37Rv growth with meropenem, percent inhibition. 330,000 compounds, 0.27% hits. inhibition, % at 25 µM; call rule not given here;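 also: growth measured after seven days incubation then overnight dye step; 0% = bacteria only wells and 100% = bacteria with antibiotic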
# Mtb FBA inh: Mtb fructose-bisphosphate aldolase inhibition; P9WQA3; purified M. tuberculosis FBA, fluorescence read-out; inhibition, % at 1 µM; 360,000 compounds, 2.3% hits;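 also: 0% = vehicle and 100% = reference inhibitor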
# Mtb FBA confirm: confirmation of M. tuberculosis fructose-bisphosphate aldolase inhibitors | shares compounds with Mtb FBA inh | purified M. tuberculosis FBA, fluorescence read-out | inhibition, % at 1 µM | 5,600 compounds, 78% hits;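 also: 0% = vehicle wells and 100% = reference inhibitor wells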
# GDH-TPI counter-2: counter-screen for M. tuberculosis FBA inhibitors: GDH-TPI coupled enzyme inhibition; inhibition, % at 1 µM; 5,600 compounds, 81% hits; shares compounds with Mtb FBA inh; AID 652141; GDH-TPI coupled enzyme counterscreen, fluorescence; in the data active = inhibition above about 10%
# Numbers without * were called inactive; · = not tested or not shown; + = active, no number. Rule as the data show it, unless noted: active = inhibition above about 27%; inactive = the rest.
SMILES,Rv3671c inh,UGM FP inh,GDH-TPI counter-1,RecA splice inh,Mtb bLac sens,Mtb FBA inh,Mtb FBA confirm,GDH-TPI counter-2
COc1ccc(CC(=O)Nc2cccc(-c3cn4ccccc4n3)c2)cc1,-16,1,6,0,12,31*,123*,86*
COc1ccc(NC(=O)C2(C)CCN2C)cc1OC (stereo not given),·,·,6,·,·,-5,·,·
CC1(NC(=O)CSc2nnc(-c3c[nH]c4ccccc34)n2C2CC2)CCS(=O)(=O)C1 (stereo not given),6,-1,-4,·,-6,0,·,·
Cc1cc(=O)oc2cc(OCC(=O)N3CCN(C(=O)C4COc5ccccc5O4)CC3)c(Cl)cc12 (stereo not given),-7,-1,2,-2,91,4,·,·
Cc1cc(=O)oc2cc(OCC(=O)NC3(C#N)CCCCC3)ccc12,·,·,12,·,·,77*,58*,58*
COc1ccc(S(=O)(=O)Nc2cc(C(C)C)c(O)cc2C)cc1,-5,3,-3,0,-5,-2,·,·
CC(C)(C)c1nnc(NS(=O)(=O)c2ccc(F)cc2)s1,·,·,-4,·,·,-1,·,·
Cc1cc(-c2ccccc2)nc2oc(C(=O)NN)c(N)c12,7,1,9,-63,-2,39*,55*,44*
COC(=O)c1ccc2ccn(CC(=O)NC(C)C)c2c1,3,2,-4,1,-4,85*,191*,143*
O=C(O)C1CCN(C(=O)CSc2nnc(-c3ccccc3)o2)CC1,-1,3,7,·,-4,28*,71*,53*
COC(=O)CC1C(=O)NCCN1C(=O)c1oc2c(C)c(C)ccc2c1C (stereo not given),·,·,-4,·,·,0,·,·
O=C(CCNC(=O)c1ccc(Br)cc1)Nc1nc2ccccc2[nH]1,·,·,1,·,·,-3,·,·
CCOC(=O)Nc1c2ccccc2nc2ccccc12,-1,-3,12,-103,5,95*,114*,77*
COc1cccc(C2NC(c3cccc(OC)c3O)C(C)C(=O)C2C)c1O (stereo not given),-4,3,-3,1,5,3,·,·
CN1CCC(Oc2ccccc2Sc2ccccc2)CC1,1,0,8,9,-5,29*,167*,130*
Cc1occc1C(=O)NCc1nc(-c2ccc(Cl)cc2)no1,-4,1,-4,3,0,1,·,·
O=C(Nc1cccc(F)c1)NC1(C(=O)NCC2CCCO2)CCCCC1 (stereo not given),-4,3,-4,-2,-8,-1,·,·
COCCCNC(=O)c1c(NC(=O)c2ccco2)n(Cc2ccccc2)c2nc3ccccc3nc12,-21,-1,15,-72,12,45*,47*,37*
c1ccc(-c2nc3ccccc3[nH]2)cc1,7,2,4,-2,3,11,·,·
Cc1ccc(-c2nc(CN3CCCCC3)cc(CN3CCCCC3)c2O)cc1,6,-2,8,2,1,59*,144*,122*
N#CCSc1n[nH]c2nc3c(c(=O)n12)C1(CCCCC1)Cc1ccccc1-3,7,-2,3,5,2,28*,-1,-3
O=C(Nc1ccccc1Cl)C(Cl)C(=O)c1ccccc1 (stereo not given),·,·,1,·,·,-3,·,·
Cc1c(Cc2ccccc2)c(=O)oc2c(C)c(OCC(=O)N[C@@H](Cc3ccccc3)C(=O)O)ccc12,-13,1,12,1,-1,53*,+,+
Cc1cc(OCC(=O)NCC(O)c2ccccc2)c2c3c(c(=O)oc2c1)CCC3 (stereo not given),6,3,2,2,3,14,·,·
CCOC(=O)c1sc(NC(=O)CSc2ccccn2)c(C#N)c1C,-2,-4,5,-1,6,2,·,·
SMILES,Rv3671c inh,UGM FP inh,GDH-TPI counter-1,RecA splice inh,Mtb bLac sens,Mtb FBA inh,Mtb FBA confirm,GDH-TPI counter-2
COc1ccc2c(CC(=O)N[C@@H](Cc3ccccc3)C(=O)O)cc(=O)oc2c1,-6,-1,18,-3,5,101*,100*,86*
Oc1ccccc1CNc1cnc2ccccc2c1,0,1,13,8,98,40*,5,3
COc1ccc(-c2ccc3c(=O)cc(-c4ccsc4)oc3c2)cn1,-39,0,15,·,0,48*,10,1
COc1ccc(OC)c(-n2c(C)ccc2-c2ccc(S(C)(=O)=O)cc2)c1,-1,-1,19,2,-6,91*,87*,97*
Cc1c(OC(C)C(=O)NCc2ccncc2)ccc2c3c(c(=O)oc12)CCCC3 (stereo not given),-5,0,12,0,99,34*,0,-3
Cc1cccc(NC(=O)CCNS(=O)(=O)c2cc(Br)cnc2N)c1C,4,0,5,-4,-11,5,·,·
CC(=O)Nc1ccc(S(=O)(=O)N[C@@H](C)C(=O)OCC(=O)c2ccc(C)cc2)cc1,2,-1,2,·,-2,2,·,·
COc1ccc(-c2c(C#N)c(N)nc3c2CCC3)cc1,-2,-2,2,-1,6,53*,136*,93*
CCOc1ccc(C(C(=O)NC(C)(C)C)N(CCOC)C(=O)CCC(=O)Nc2ccccn2)cc1 (stereo not given),-2,1,-2,·,-11,40*,60*,53*
CCC(CO)Nc1ccn2nc(-c3ccccc3)cc2n1 (stereo not given),·,·,3,·,·,18,·,·
COc1cc(OC)cc(-c2c(-c3cccs3)c3cc(-c4cccc5[nH]ccc45)ccc3n2C)c1,10,-1,21,·,7,47*,112*,79*
CCc1c(C)c2ccc(OCC(=O)OC)cc2oc1=O,-5,-2,17,-1,97,70*,61*,48*
O=C(O)c1ccc(C2Nc3ccccc3C(=O)N2Cc2ccccc2)cc1 (stereo not given),3,-3,0,·,-4,76*,9,5
CCOc1ccc(NS(=O)(=O)c2ccc(C(=O)N(C)CC(=O)Nc3cccc(OC)c3)cc2)cc1,·,·,9,·,·,-1,·,·
Cc1c(C(=O)OCC(=O)NCCN2C(=O)CSC2=O)oc2c1ccc1ccccc12,-10,1,12,-1,4,63*,160*,134*
Cn1c(O)c(C=Nc2ccc(Cl)cc2)c(=O)n(C)c1=O,-1,1,9,6,-10,-3,·,·
Cc1cc(OCC(=O)NCc2ccncc2)c2c3c(c(=O)oc2c1)CCCC3,0,-1,4,-1,14,85*,122*,94*
O=C1OC(O)c2cccc3cccc1c23 (stereo not given),·,·,2,·,·,7,·,·
COCc1[nH]nc2c1C(c1ccccc1Cl)C(C#N)=C(N)O2 (stereo not given),-5,-1,-6,24,-8,-1,·,·
